Bioassay records as filed in PubChem BioAssay.
This is a sample that favours compounds with a hit; in the whole collection about 21% have one here.
Gal4-VP16 FLuc: VP16 counterscreen qHTS for inhibitors of ROR gamma transcriptional activity. AID 2546, 2010. actives 3.5% (n = 310,000). Drosophila S2 Gal4-VP16 UAS-luciferase, luminescence, 20 h. Potency, µM (top dose mostly 53.6 µM), hits mostly inhibitors;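 further: Gal4-VP16 expression switched on by copper sulfate through the metallothionein promoter; nearly all actives have a fitted effect of over 50% in size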
ELG1 repair inh: qHTS screen for small molecules that inhibit ELG1-dependent DNA repair in human embryonic kidney (HEK293T) cells expressing luciferase-tagged ELG1 | HEK293T ELG1-luciferase reporter, luminescence, 16 h; DNA damage induced by 5-fluorouridine | actives 2.3% (n = 330,000) | AID 504467, 2011 | Potency, µM (series often up to 46.1 µM), usual class: inhibitors; further: nearly all actives have a fitted effect of over 55% in size
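Luminescence from the luciferase reporter, measured 30 min after ONE-Glo reagent at room temperature, was the read-out. Beforehand, 2,000 cells per well were exposed for 16 hr at 37 °C to 5-fluorouridine together with compound or vehicle.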
IL-1B inflam inh: qHTS for Inhibitors of Inflammasome Signaling: IL-1-beta AlphaLISA Primary Screen; THP-1 LPS/ATP IL-1B secretion, AlphaLISA, 16 h; hits give low values; activity change, % at 57.5 µM; actives 4.7% (n = 360,000); AID 743279, 2014; in the data active means activity change below about -50%; inconclusive means mostly about -30% to -49%
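Secreted IL-1B measured by AlphaLISA bead assay after 16 h compound exposure of THP-1 cells; compounds (final up to 57.5 uM) added 1 h before LPS (250 ng/mL) and ATP (1.25 mM) stimulation; lower signal means less secretion.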
RORg inh: qHTS for inhibitors of ROR gamma transcriptional activity; Nuclear receptor ROR-gamma (Mus musculus), P51450; Drosophila S2 Gal4-RORgamma UAS-luciferase reporter, 20 h; Potency, µM (highest dose often 53.6 µM), usual class: inhibitors; actives 5.4% (n = 310,000); further: nearly all actives have a fitted effect of over 60% in size
Target sequence (P51450 whole entry, looked up, the tested form may be a part): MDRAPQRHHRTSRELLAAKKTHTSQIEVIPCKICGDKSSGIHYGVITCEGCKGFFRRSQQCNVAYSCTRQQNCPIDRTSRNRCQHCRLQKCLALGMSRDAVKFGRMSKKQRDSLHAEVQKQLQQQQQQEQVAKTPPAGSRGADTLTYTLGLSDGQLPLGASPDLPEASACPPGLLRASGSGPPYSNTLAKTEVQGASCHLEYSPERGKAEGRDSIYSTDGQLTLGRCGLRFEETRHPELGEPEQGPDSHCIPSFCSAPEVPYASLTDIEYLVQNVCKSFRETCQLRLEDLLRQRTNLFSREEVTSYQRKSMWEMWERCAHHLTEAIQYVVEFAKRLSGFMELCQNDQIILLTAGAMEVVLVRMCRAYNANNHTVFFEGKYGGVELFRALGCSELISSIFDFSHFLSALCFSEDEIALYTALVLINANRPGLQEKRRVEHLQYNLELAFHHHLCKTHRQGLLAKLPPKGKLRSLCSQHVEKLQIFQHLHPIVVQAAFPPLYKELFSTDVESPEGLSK
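Drosophila Schneider cells stably carrying a metallothionein-driven Gal4 DBD–ROR gamma fusion and a UAS-Photinus luciferase reporter were exposed to compound for 1 hr, then induced with copper sulfate (700 uM final) for 20 hr at ambient temperature before luminescence reading.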
DT40 TDP1 no CPT: qHTS for Inhibitors of human tyrosyl-DNA phosphodiesterase 1 (TDP1): qHTS in cells in absence of CPT | DT40 Tdp1-/- hTDP1 cells, no CPT, ATP luminescence, 48 h | Potency, µM (doses to about 46.2 µM), usual class: inhibitors | actives 15% (n = 420,000) | AID 686978, 2013; further: nearly all actives have a fitted effect of over 55% in size
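Camptothecin absent (DMSO only). Human TDP1-complemented DT40 knockout cells, 400 cells/well, 37 °C for minimum 48 hr; ATP measured via CellTiter-Glo, 30 min dark incubation, luminescence.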
DT40 TDP1 CPT: qHTS for Inhibitors of human tyrosyl-DNA phosphodiesterase 1 (TDP1): qHTS in cells in presence of CPT | chicken DT40 Tdp1-/-;hTDP1 cells + 20 nM CPT, ATP luminescence, 48 h | Potency, µM (series often up to 46.2 µM), hits mostly inhibitors | actives 12% (n = 420,000); further: nearly all actives have a fitted effect of over 55% in size
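Chicken DT40 Tdp1-/- cells stably complemented with human TDP1 were seeded at 400 cells/well in medium containing 20 nM camptothecin, exposed to pin-transferred compounds, and grown at 37 °C for at least 48 hr. Viability was read as ATP luminescence.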
Large screens that a line does not name were inactive; ! = a repeat was not active. Unless noted, the call rests on the fitted dose curve; in most records, active means well fitted curve in the direction sought with a large enough effect; inconclusive means small, poorly fitted or top-dose-only effect, or another doubt; inactive means no such curve, though single readings can be large; an effect the other way counts as inactive or inconclusive.

CC(NS(=O)(=O)c1ccc2ccccc2c1)c1ccccn1 (stereo not drawn)	none (no result: Gal4-VP16 FLuc, RORg inh)
COc1ccc(Nc2nc(C)c(-c3ccccc3)s2)cc1	Gal4-VP16 FLuc inconclusive, ELG1 repair inh inconclusive, RORg inh 11.2µM, DT40 TDP1 no CPT inconclusive, DT40 TDP1 CPT inconclusive
O=C(CC[C@H]1O[C@@H](n2ccc(=O)[nH]c2=O)[C@H](O)[C@@H]1O)NCCN1CCOCC1	none (no result: Gal4-VP16 FLuc, ELG1 repair inh, RORg inh)
CC(=O)c1cccc(-c2ccc3c(c2)C(C)(Cc2ccccc2F)C(=O)N3)c1 (stereo not drawn)	DT40 TDP1 no CPT 18µM, DT40 TDP1 CPT 26µM (no result: Gal4-VP16 FLuc, ELG1 repair inh, RORg inh)
CC(C)N1CSC(=S)N(Cc2ccccc2)C1	IL-1B inflam inh -99, DT40 TDP1 no CPT 4.1µM, DT40 TDP1 CPT 4.1µM
Cc1cc(CCCCCCCCc2cc(C)cc(=O)o2)oc(=O)c1	Gal4-VP16 FLuc inconclusive, DT40 TDP1 no CPT 16µM, DT40 TDP1 CPT inconclusive
CC(=O)N1c2ccc(C)cc2C(c2ccccc2)CC1C (stereo not drawn)	ELG1 repair inh inconclusive, IL-1B inflam inh -55, RORg inh inconclusive, DT40 TDP1 no CPT inconclusive, DT40 TDP1 CPT inconclusive
Cn1nccc1NC(=O)Nc1cccc(Cl)c1	none
COc1ccccc1NS(=O)(=O)c1cc(NC(=O)CNC(=O)c2ccccc2)ccc1C	RORg inh inconclusive
CCOc1nc(SCCOc2ccc(C)cc2)nc(N(C)C)n1	ELG1 repair inh inconclusive, DT40 TDP1 no CPT inconclusive
COc1ccc(-c2oc3cc(O)c(OC)c(O)c3c(=O)c2OC)cc1O	DT40 TDP1 no CPT 0.92µM, DT40 TDP1 CPT 0.92µM (no result: Gal4-VP16 FLuc, ELG1 repair inh, RORg inh)
C[C@H]1C2=C3C(C[C@H]4C(=O)N(c5ccccc5)C(=O)[C@H]4[C@H]3[C@@]3(Cc4ccccc4)C(=NCCc4c[nH]c5ccccc45)OC(=O)N3C2=O)[C@H]2C(=O)N(c3ccccc3)C(=O)[C@H]21 (stereo partly drawn)	none (no result: ELG1 repair inh, IL-1B inflam inh, DT40 TDP1 no CPT, DT40 TDP1 CPT)
CC1N=C2c3ccccc3N=C(SCC(=O)NCCc3ccccc3)N2C1=O (stereo not drawn)	none (no result: Gal4-VP16 FLuc, ELG1 repair inh, IL-1B inflam inh, RORg inh)
COc1ccc(N2CCN(C(=O)CCNC(=O)c3ccc(C(C)(C)C)cc3)CC2)cc1	ELG1 repair inh inconclusive, DT40 TDP1 no CPT inconclusive, DT40 TDP1 CPT 18µM
CC1CCC(C(=O)NC(C(=O)OCC(=O)c2ccccc2)C(C)C)CC1 (stereo not drawn)	DT40 TDP1 no CPT 18µM, DT40 TDP1 CPT 18µM (no result: Gal4-VP16 FLuc, ELG1 repair inh, IL-1B inflam inh, RORg inh)
CCCCN(C(=O)c1ccc(S(=O)(=O)N(CC)CC)cc1)c1c(N)n(CCC)c(=O)[nH]c1=O	none
Cc1cccc(N=Nc2c(C)[nH]n(C(N)=S)c2=O)c1C	Gal4-VP16 FLuc 1.6µM, ELG1 repair inh inconclusive, RORg inh 0.4µM (no result: IL-1B inflam inh, DT40 TDP1 no CPT, DT40 TDP1 CPT)
COc1ccc(C2c3ccc(O)cc3Oc3ncn(Cc4ccco4)c(=N)c32)cc1OC (stereo not drawn)	IL-1B inflam inh inconclusive, DT40 TDP1 no CPT inconclusive, DT40 TDP1 CPT inconclusive
COC(=O)c1ccc(CC2(C)C(=O)Nc3ccc(-c4cccc(C(F)(F)F)c4)cc32)o1 (stereo not drawn)	DT40 TDP1 no CPT 16µM, DT40 TDP1 CPT inconclusive (no result: Gal4-VP16 FLuc, ELG1 repair inh, RORg inh)
CCN1CCN(c2ccc([N+](=O)[O-])c(Sc3nc4ccccc4[nH]3)c2)CC1	IL-1B inflam inh inconclusive, DT40 TDP1 no CPT inconclusive, DT40 TDP1 CPT inconclusive
Cc1cnn(CCC(=O)NNC(=S)Nc2ccccc2)c1	Gal4-VP16 FLuc 1.1µM, RORg inh 0.1µM, DT40 TDP1 no CPT 18µM, DT40 TDP1 CPT 11µM
COc1ccc(-n2c(-c3ccc(Cl)cc3)c[n+]3c2CCCCC3)cc1	ELG1 repair inh 5.8µM, DT40 TDP1 no CPT 0.731µM, DT40 TDP1 CPT 0.82µM
Cc1ccc(NC(=O)c2c(Nc3ccccc3C)sc(C(=O)c3ccccc3)c2N)cc1	DT40 TDP1 no CPT 5.8µM, DT40 TDP1 CPT inconclusive (no result: Gal4-VP16 FLuc, ELG1 repair inh, IL-1B inflam inh, RORg inh)
Cc1ccc(NC(=O)CCNS(=O)(=O)c2ccc3c(c2)CCC(=O)N3)c(Br)c1	none
O=C(CN1CCN(S(=O)(=O)c2ccc(Br)cc2)CC1)N/N=C/c1ccc(Cl)c([N+](=O)[O-])c1	ELG1 repair inh inconclusive, IL-1B inflam inh -90, RORg inh inconclusive, DT40 TDP1 no CPT 18µM, DT40 TDP1 CPT inconclusive
CCc1ccc(C2CC(c3ccc(C)cc3)n3nc(N)nc3N2)cc1 (stereo not drawn)	DT40 TDP1 no CPT inconclusive, DT40 TDP1 CPT inconclusive (no result: Gal4-VP16 FLuc, ELG1 repair inh, RORg inh)
COC(=O)c1ccc(NC(=O)CN2CCN(CCO)CC2)cc1	none
